{
  "source": "PubChem BioAssay (Tox21)",
  "note": "Where “and” joins values, the source holds several entries; their conditions need not be identical. Equal entries are not always repeated. Results filed as inconclusive are left out. Unmarked numbers belong to inactive results. Calls of active or inactive are those of the source. Calls follow the shape of the full dose curve. % is scaled to controls: 0 for no effect and ±100 for the full control effect; potency is read from the fitted curve at half-maximal effect.",
  "data": [
    {"assay": "qHTS assay to identify small molecule antagonists of the sonic hedgehog signaling (Shh) pathway (AID 1259369); also: nearly all actives have a fitted effect of over 45% in size", "details": "NIH/3T3 Gli1-Luc reporter, Shh antagonist, luminescence 24 h; series mostly up to 92.4 µM; activity change, negative = inhibition: at the top concentration", "source_text": "U.S. Tox21 Program National Center for Advancing Translational Sciences [NCATS] NIH Chemical Genomics Center [NCGC] U.S. Environmental Protection Agency [EPA] National Institutes of Environmental Health Sciences [NIEHS] National Toxicology Program [NTP] U.S. Food and Drug Administration [FDA] Tox21 Assay Overview: The sonic hedgehog (Shh) pathway is essential for normal embryonic development. Dysregulation of the Shh pathway can cause severe developmental defects in organs. Therefore chemicals that interfere with the pathway are potential developmental toxicants. A cell line designated 3T3Gli1-Luc (DMB/OARSA/CFSAN/FDA, Laurel, MD), a NIH/3T3 derived clone containing stably integrated Gli1-Luc reporter is used to detect chemical interference of the Shh pathway, by changes in the expression of the firefly Luc gene under the control of the Gli1 transcriptional response element. This cell line was used to screen Tox21 libraries for identifying and prioritizing the potential developmental toxicants that interfere Shh pathway. Conditioned medium-stimulated mode was used to screen for chemicals inhibiting Shh signaling.\nTox21 Assay Protocol Summary: 3T3 Gli1-Luc cells were dispensed at 2,000 per well in 5uL of culture medium into white solid bottom 1536-well plates (Greiner Bio-One, Monroe, NC) using a Multidrop Combi (Thermo Scientific, Waltham, MA) dispenser. The assay plates were incubated at 37 C and 5% CO2 for 4hr, and then 23nL of compounds dissolved in DMSO and positive control were transferred using a Pintool station (Wako, San Diego, CA). The compound transfer was followed by the addition of 1ul conditioned medium or assay buffer using two separate tips of Flying Reagent Dispenser (FRD, Aurora Discovery, San Diego, CA). The assay plates were incubated at 37C and 5% CO2 for 24hr. For luciferase read, 4uL of Amplite Luciferase reporter gene assay reagent (AAT Bioquest, Inc. Sunnyvale, CA) was added to each well of the assay plates using FRD and incubated at room temperature for 30min. The luminescence signal was measured using a ViewLux plate reader (Perkin Elmer, Shelton, CT).", "values": [
      {"smiles": "CC(Cc1ccccc1)N(C)Cc1ccco1", "note": "(stereo not given)", "activity change, negative = inhibition": "3.48% [at 42.5 µM]"},
      {"smiles": "CN", "activity change, negative = inhibition": "0.0066%"},
      {"smiles": "N#CC(C#N)=NNc1cccc(Cl)c1", "Potency": "1.09 µM (active)"},
      {"smiles": "CC(=O)[O][Pb]([c]1ccccc1)([c]1ccccc1)[c]1ccccc1", "Potency": "0.386 µM (active)"},
      {"smiles": "Clc1ccc(C(c2ccc(Cl)cc2)C(Cl)Cl)cc1", "Potency": "34.4 µM (active)"},
      {"smiles": "CNN", "activity change, negative = inhibition": "2.12%"},
      {"smiles": "Oc1ccc2[nH]cc(CCCCN3CC=C(c4ccccc4)CC3)c2c1", "Potency": "3.35 µM (active)"},
      {"smiles": "COCCC#N", "activity change, negative = inhibition": "18.5%"},
      {"smiles": "Fc1ccc(C(OCCN2CCN(CCCc3ccccc3)CC2)c2ccc(F)cc2)cc1", "Potency": "5.31 µM (active)"},
      {"smiles": "C#CCO", "activity change, negative = inhibition": "15.7%"},
      {"smiles": "O=C(Cl)c1ccccc1F", "activity change, negative = inhibition": "-28.3%"},
      {"smiles": "COP(=O)(OC)Oc1ccc([N+](=O)[O-])cc1", "activity change, negative = inhibition": "-5.53%"},
      {"smiles": "CC(C)C(Br)C(=O)NC(N)=O", "note": "(stereo not given)", "activity change, negative = inhibition": "5.87% [at 42.5 µM]"},
      {"smiles": "CCC(C)Br", "note": "(stereo not given)", "activity change, negative = inhibition": "-5.29%"},
      {"smiles": "CCCCn1cc[n+](C)c1", "note": "(tested in a mixture with another compound)", "activity change, negative = inhibition": "-0.697%"},
      {"smiles": "CC(=O)[O-].CC(=O)[O-].[Co+2]", "activity change, negative = inhibition": "46.7%"},
      {"smiles": "CC1CCCC1", "activity change, negative = inhibition": "-15.5%"},
      {"smiles": "CCOC(=O)CCN(SN(C)C(=O)Oc1cccc2c1OC(C)(C)C2)C(C)C", "Potency": "54.5 µM (active)"},
      {"smiles": "ClC1=C(Cl)[C@]2(Cl)[C@H]3[C@H]([C@@H]4C=C[C@H]3C4)[C@@]1(Cl)C2(Cl)Cl", "Potency": "inactive"},
      {"smiles": "CCCCC/C=C\\C/C=C\\C/C=C\\C/C=C\\CCCC(=O)NCC(=O)O", "activity change, negative = inhibition": "-1.32% [at 42.5 µM]"},
      {"smiles": "CCN(CC)C(=S)S", "Potency": "5.49 µM (active) and 2.42 µM (active)"},
      {"smiles": "CC(C)C(Nc1ccc(C(F)(F)F)cc1Cl)C(=O)OC(C#N)c1cccc(Oc2ccccc2)c1", "note": "(stereo not given)", "Potency": "43.6 µM (active)"},
      {"smiles": "CC(C)[C@@H](Nc1ccc(C(F)(F)F)cc1Cl)C(=O)OC(C#N)c1cccc(Oc2ccccc2)c1", "note": "(stereo not given in full)", "activity change, negative = inhibition": "12%"},
      {"smiles": "COc1ccc2[nH]cc(CCN(C(C)C)C(C)C)c2c1", "activity change, negative = inhibition": "-26%"},
      {"smiles": "Brc1ccc(Oc2ccc(Br)cc2Br)c(Br)c1", "activity change, negative = inhibition": "42.6%"},
      {"smiles": "C=CC(=C)C", "activity change, negative = inhibition": "2.33%"},
      {"smiles": "Cc1cccc(Cc2cnc[nH]2)c1C", "activity change, negative = inhibition": "-1.58% [at 42.5 µM]"},
      {"smiles": "CSC(C)(C)/C=N/O", "activity change, negative = inhibition": "4.27%"},
      {"smiles": "Nc1ccccc1-c1ccccc1", "activity change, negative = inhibition": "-1.22%"},
      {"smiles": "BrCC(Br)(Br)Br", "activity change, negative = inhibition": "15%"},
      {"smiles": "[Cl-].[Cl-].[Cl-].[Yb+3]", "activity change, negative = inhibition": "-24.6%"},
      {"smiles": "CC(=O)O.CC(=O)O.CC(=O)O.CC(=O)O.CC(=O)O.CC(=O)O.CC(=O)O.O.O.[Cr].[Cr].[Cr]", "activity change, negative = inhibition": "19.8%"},
      {"smiles": "Clc1ccc(C(Cl)(Cl)Cl)cc1Cl", "activity change, negative = inhibition": "-8.21%"},
      {"smiles": "c1csc(-c2ccc(-c3cccs3)s2)c1", "activity change, negative = inhibition": "0%"},
      {"smiles": "CCCCC(CC)COC(=O)c1ccccc1C(=O)OCC(CC)CCCC", "note": "(stereo not given)", "activity change, negative = inhibition": "30%"},
      {"smiles": "Cc1ccc(C)c2ccccc12", "activity change, negative = inhibition": "0%"},
      {"smiles": "C[C@]12C/C(=C/O)C(=O)C[C@@H]1CC[C@@H]1[C@@H]2CC[C@@]2(C)[C@H]1CC[C@]2(C)O", "Potency": "15.5 µM (active)"},
      {"smiles": "O=S(=O)(NS(=O)(=O)C(F)(F)F)C(F)(F)F", "Potency": "2.43 µM (active)"},
      {"smiles": "CN/C(=N\\[N+](=O)[O-])NCc1cnc(Cl)s1", "activity change, negative = inhibition": "0%"},
      {"smiles": "COc1cnc(OC)n2nc(NS(=O)(=O)c3c(OCC(F)F)cccc3C(F)(F)F)nc12", "activity change, negative = inhibition": "30%"}
    ]}
  ]
}
